CCHFV vOTU inh: blocks the CCHF virus ovarian tumor domain protease | CCHFV vOTU protease, Pep-AMC fluorescence | inhibition, % at 11.5 µM | hit rate 0.55% among 370,000 | AID 651958; in the data active means inhibition above about 30%; further: 0% = vehicle wells with enzyme and 100% = no enzyme wells
RecA intein inh: Mtb RecA intein splicing inhibition; inhibition, % (no concentration beside the values); cell-free RecA intein splicing, fluorescence; P9WHJ3; hit rate 0.75% among 290,000; AID 2221; in the data active means inhibition above about 30%;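 further: 0% = vehicle wells and 100% = reference inhibitor control wells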
Mtb bLac sens: beta-lactam sensitization of Mtb H37Rv. M. tuberculosis H37Rv growth with meropenem, percent inhibition. inhibition, % at 25 µM. hit rate 0.27% among 330,000; call rule not given here;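 further: growth measured after seven days incubation then overnight dye step; 0% = bacteria only wells and 100% = bacteria with antibiotic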
FBA Mtb inh: inhibits M. tuberculosis FBA enzyme | purified M. tuberculosis FBA, fluorescence read-out | inhibition, % at 1 µM | hit rate 2.3% among 360,000 | AID 588726;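 further: 0% = vehicle and 100% = reference inhibitor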
GDH-TPI counter-1: GDH-TPI coupled enzyme inhibition counter-screen. GDH-TPI coupled enzyme counterscreen, NADH absorbance. inhibition, % at 4.8 µM. hit rate 1.2% among 360,000; in the data active means inhibition above about 30%;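 further: 0% = DMSO wells and 100% = wells lacking the enzyme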
Mtb FBA inh conf: Mtb FBA inhibition, confirmed | shares compounds with FBA Mtb inh | purified M. tuberculosis FBA, fluorescence read-out | inhibition, % at 1 µM | hit rate 78% among 5,600 | AID 651616;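 further: 0% = vehicle wells and 100% = reference inhibitor wells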
GDH-TPI counter-2: counter-screen for M. tuberculosis FBA inhibitors: GDH-TPI coupled enzyme inhibition | GDH-TPI coupled enzyme counterscreen, fluorescence | shares compounds with FBA Mtb inh | AID 652141 | inhibition, % at 1 µM | hit rate 81% among 5,600; in the data active means inhibition above about 10%
Starred values were filed as active, the others as inactive; . = no result given; + = active, no number. Hits are enriched below; roughly 4.2% of the tested compounds scored in any of these assays. Unless noted, no stated cut-off is given here; in the data, active means inhibition above about 27%; inactive means the rest.

SMILES	CCHFV vOTU inh	RecA intein inh	Mtb bLac sens	FBA Mtb inh	GDH-TPI counter-1	Mtb FBA inh conf	GDH-TPI counter-2
C[C@@H]1[C@@H](c2ccccc2)c2cc3ccccc3nc2C(=O)C[C@@H]1C(=O)N1CCCC1	-3	.	.	.	.	.	.
CCC(CC)C(=O)Nc1nnc(-c2cccs2)s1	-5	1	-13	36*	12	88*	75*
CCN1C(=O)c2cccc3c(S(=O)(=O)N4CCNCC4)ccc1c23	-59	.	-1	28*	21	73*	65*
COc1ccc(C(=O)OCCCN(C)C2CN(Cc3cn(Cc4ccccc4F)nn3)S(=O)(=O)C2)cc1OC (stereo unspecified)	-7	.	.	.	.	.	.
Cc1cc(N2CCN(C)CC2)nc2ccc(NC(=O)CCC(=O)NCCC(C)C)cc12	-18	-2	1	33*	21	5	5
COC(=O)C1=C(C)N(Cc2cccc(C(F)(F)F)c2)C(=NCc2ccc(OC)cc2)NC1c1ccccc1C(F)(F)F (stereo unspecified)	18	.	.	.	.	.	.
COc1ccc(OC)c2c1CC(C)(C)NC2=O	-40	-2	0	74*	-3	33*	32*
COc1ccc(CCn2c(=N)c(C(=O)NC3CCCC3)cc3c(=O)n4ccccc4nc32)cc1	6	-4	10	-5	-2	.	.
Cc1oc2cc(O)ccc2c(=O)c1-c1cnn(-c2ccccc2)c1	-33	-1	-7	41*	14	+	+
COP(=O)(CC(=O)C(Cc1ccccc1)NC(=O)OC(C)(C)C)OC (stereo unspecified)	2	.	.	.	.	.	.
C=CCNC(=O)C(C#N)c1nc2ccccc2nc1N1CCCCCC1 (stereo unspecified)	-23	-160	64	41*	15	+	+
O=C(OC12CCCN(C1)/C(=C/c1ccc(Cl)cc1)C2)C1CCCCC1 (stereo unspecified)	-3	.	.	.	.	.	.
COc1ccc(S[C@]2(C(=O)N(C)C)CC(=O)N(C(=O)Nc3ccc(C)c(Cl)c3)[C@@H]2c2ccc(OC)cc2)cc1	1	.	.	.	.	.	.
Cc1cccc(S(=O)(=O)c2c(N)n(/N=C/c3ccccc3)c3nc4ccccc4nc23)c1	-3	-15	0	-2	7	.	.
Cn1c(-c2ccc(CN3CCCCC3)o2)nc2ccccc21	7	2	0	33*	4	20	12*
CCCc1nc2ccc(C)cn2c1Cc1cccc(Cl)c1	3	.	.	27*	.	+	168*
Cn1c2ccccc2c(=O)c2cc(C#CC3(O)CCCCC3)ccc21	-26	-107	.	93*	7	-5	-3
COc1ccc(CCN(Cc2cccs2)S(=O)(=O)c2ccccc2)cc1OC	2	.	.	.	.	.	.
Cc1ccc2nc3[nH]c(=O)[nH]c(=O)c3c(N)c2c1	-52	.	.	105*	6	-9	-5
CCCCCCSc1cccc(-c2nc3ccccn3c2NCc2ccccc2)c1	6	.	23	42*	14	101*	66*
COc1ccc(C(=O)OCCN2CCN(C3CN(Cc4cn(Cc5ccccc5C(F)(F)F)nn4)S(=O)(=O)C3)CC2)cc1OC (stereo unspecified)	5	.	.	.	.	.	.
CC(C)CCNC(=O)c1cc(-c2ccco2)nc2ccccc12	-190	-2	68	111*	20	+	+
O=C(NC1CCCCN(Cc2ccc(Cl)cc2)C1=O)c1ccccc1 (stereo unspecified)	11	.	.	.	.	.	.
Cc1cccc(-c2nc(C#N)c(NCc3ccco3)o2)c1	-20	0	8	48*	5	165*	135*
O=C(NNC(=O)C1C2C=CC(C2)C1C(=O)O)c1ccccc1O (stereo unspecified)	9	-2	3	9	4	.	.
SMILES	CCHFV vOTU inh	RecA intein inh	Mtb bLac sens	FBA Mtb inh	GDH-TPI counter-1	Mtb FBA inh conf	GDH-TPI counter-2
COc1cc2c(OC)cccc2cc1C(=O)O	-19	1	7	65*	11	+	+
Cc1cc(C)c(C#N)c(N2CCCC2)n1	-14	1	1	30*	13	135*	92*
CCOC(=O)c1[nH]c2ccc(OC)cc2c1NC(=O)CCN1CCSCC1	-49	5	-10	71*	5	51*	43*
CCOC(=O)c1ccc(N2C=C(C(=O)OC)C(c3cccc(O)c3)C(C(=O)OC)=C2)cc1	-45	-1	-6	111*	7	97*	81*
CCOC(=O)c1c(-c2ccc(F)cc2)cn2ccccc12	-13	-1	1	99*	23	139*	100*
CCCn1c(=N)c(C#N)cc2c(=O)n3ccccc3nc21	-48	.	-2	34*	0	75*	68*
COC(=O)c1cc2c(c3c4cc(F)ccc4n(S(=O)(=O)c4cccc(C)c4)c13)C(=O)N(Cc1ccc(N(C)C)cc1)C2	6	.	.	.	.	.	.
O=C(O)c1ccc2c(=O)n3c(nc2c1)/C(=C/c1ccc(C(F)(F)F)cc1)CC3	-8	2	2	28*	28	46*	34*
O=C(COC(=O)c1cccc(-n2cnnn2)c1)c1ccc(F)c(F)c1	4	.	.	-2	1	.	.
CCOc1ccc(Nc2cc(C)nc(N3CCOCC3)n2)cc1	2	-2	-17	0	-7	.	.
O=C(NCC(=O)N1CCN(c2cccc(Cl)c2)CC1)c1ccc(Br)o1	-2	-2	-3	3	1	.	.
N#CC12COC3(CCCCC3C1(C#N)C#N)OC2=N (stereo unspecified)	-63	-277	36	39*	9	75*	61*
COc1cccc(C(=O)N[C@@H](CC(C)C)C(=O)N2CCC[C@H]2C(=O)NCc2ccccc2)c1	2	.	.	.	.	.	.
N#Cc1c(NCCCO)nc(-c2ccco2)c2c1CCCC2	-26	-37	8	27*	6	52*	44*
O=C(CN1CCN(Cc2ccccc2)CC1)N/N=C\c1c2ccccc2cc2ccccc12	8	.	.	.	.	.	.
Cc1nn(CCO)c2nc(-c3cccs3)cc(C(F)(F)F)c12	-78	0	10	100*	24	180*	168*
O=[N+]([O-])c1cccc(C=NN=C2c3ccccc3-c3ccccc32)c1	19	.	.	30*	9	144*	109*
Cc1cc(N2CCOCC2)nc2ccc(NC(=S)N3CCCCC3C)cc12 (stereo unspecified)	-62	-5	94	36*	14	122*	95*
Cc1ccccc1CNC(=O)C1CCCN(c2ncccn2)C1 (stereo unspecified)	-7	.	.	.	.	.	.
Cc1cc(C)nc(Oc2ccc(Br)cc2)n1	-6	0	2	2	14	.	.
Cc1cccc(Cn2cc(COC(=O)NCCc3c[nH]c4ccccc34)nn2)c1	0	.	.	.	.	.	.
COC(=O)[C@]12C[C@H](CC(=O)NCc3ccccc3)C(=O)N(Cc3cccc4ccccc34)C1=C[C@H](C(C)C)O[C@@H]2C1CC1	12	.	.	.	.	.	.
COc1cccc2c1C(=N)c1c(O)c3c(c(O)c1C2=O)CC(O)(C(C)=O)CC3OC1CC(N)C(O)C(C)O1 (stereo unspecified)	.	.	.	0	0	.	.
